# Results: the supplement of paper PMC8728848
# The sample as a whole holds a higher share of the strongest signals than the screen did.
# B1: SspB A3vp1 (Streptococcus gordonii), Q54186 (protein)
# chain: MTNEADYQAKLAAYQTELARVQKANADAKATYEKAVEDNKAKNAAIKAENEEIKQRNAVAKTDYEAKLAKYEADLAKYKKEFAAYTAALAEAESKKKQDGYLSEPRSQSLNFKSEPNAIRTIDSSVHQYGQQELDALVKSWGISPTNPDRKKSRAYSYFNAINSNNTYAKLVLEKDKPVDVTYTGLKNSSFNGKKISKVVYTYTLKETGFNDGTKMTMFASSDPTVTAWYNDYFTSTNINVKVKFYDEEGQLMNLTGGLVNFSSLNRGNGSGAIDKDAIESVRNFNGRYIPISGSSIKIHENNSAYADSSNAEKSLGARWNTSEWDTTSSPNNWYGAIVGEITQSEISFNMASSKSGNIWFAFNSNINAIGVPTKPVAPTAPTQPMYETEKPLEPAPVAPSYENEPTPPVKTPDQPEPSKPAAALEHHHHHH
# Legend:
# Assay in all cases: glycan array binding signal (z-score within array); higher = stronger binding
# Settings in all cases: glycan notation: IUPAC condensed, linker removed
# [1] = target: Fuc(a1-2)Gal(b1-3)GlcNAc(b1-2)Man(a1-3)[Fuc(a1-2)Gal(b1-3)GlcNAc(b1-2)Man(a1-6)]Man(b1-4)GlcNAc(b1-4)GlcNAc
# Method in brief: (§1)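 Negative Z-scores can be read as non-binding. The Z-score is calculated within each array and then averaged across arrays of one protein sequence at different concentrations or buffers and across linkers. Arrays, 3228 in all, were curated from the Consortium for Functional Glycomics database and kept only where the protein sequence was available.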
# [2] = target: Fuc(a1-2)Gal(b1-4)GlcNAc(b1-2)Man(a1-3)[Fuc(a1-2)Gal(b1-4)GlcNAc(b1-2)Man(a1-6)]Man(b1-4)GlcNAc(b1-4)[Fuc(a1-6)]GlcNAc
# Method in brief: as §1
# [3] = target: Fuc(a1-2)[Gal(a1-3)]Gal(b1-3)GlcNAc(b1-3)GalNAc
# Method in brief: as §1
# [4] = target: Fuc(a1-2)[GalNAc(a1-3)]Gal(b1-4)GlcNAc
# Method in brief: as §1
# [5] = target: Fuc(a1-2)[GalNAc(a1-3)]Gal(b1-4)GlcNAc(b1-2)Man(a1-3)[Fuc(a1-2)[GalNAc(a1-3)]Gal(b1-4)GlcNAc(b1-2)Man(a1-6)]Man(b1-4)GlcNAc(b1-4)[Fuc(a1-6)]GlcNAc
# Method in brief: as §1
# [6] = target: Fuc(a1-2)[GalNAc(a1-3)]Gal(b1-4)[Fuc(a1-3)]GlcNAc(b1-3)GalNAc
# Method in brief: as §1
# [7] = target: Fuc(a1-2)[GalNAc(b1-3)]Gal
# Method in brief: as §1
# [8] = target: Fuc(a1-3)[Gal(b1-4)]GlcNAc(b1-2)Man(a1-3)[Fuc(a1-3)[Gal(b1-4)]GlcNAc(b1-2)Man(a1-6)]Man(b1-4)GlcNAc(b1-4)GlcNAc
# Method in brief: as §1
# [9] = target: Gal(a1-3)Gal(b1-4)GlcNAc(b1-2)Man(a1-3)[Gal(a1-3)Gal(b1-4)GlcNAc(b1-2)Man(a1-6)]Man(b1-4)GlcNAc(b1-4)GlcNAc
# Method in brief: as §1
# [10] = target: Gal(a1-3)Gal(b1-4)GlcNAc(b1-6)GalNAc
# Method in brief: as §1
# Gal(a1-3)GalNAc = target: Gal(a1-3)GalNAc
# Method in brief: as §1
# Gal(a1-4)Gal(b1-4)GlcNAc = target: Gal(a1-4)Gal(b1-4)GlcNAc
# Method in brief: as §1
# Gal(b1-3)GlcNAc = target: Gal(b1-3)GlcNAc
# Method in brief: as §1
# [11] = target: Gal(b1-3)GlcNAc(b1-2)[Gal(b1-3)GlcNAc(b1-6)]Man(a1-6)[Gal(b1-3)GlcNAc(b1-2)Man(a1-3)]Man(b1-4)GlcNAc(b1-4)GlcNAc
# Method in brief: as §1
# [12] = target: Gal(b1-3)GlcNAc(b1-6)[Gal(b1-3)]GalNAc
# Method in brief: as §1
# [13] = target: Gal(b1-3)[Fuc(a1-4)]GlcNAc(b1-2)Man(a1-3)[Gal(b1-3)[Fuc(a1-4)]GlcNAc(b1-2)Man(a1-6)]Man(b1-4)GlcNAc(b1-4)[Fuc(a1-6)]GlcNAc
# Method in brief: as §1
# [14] = target: Gal(b1-3)[Neu5Ac(a2-6)]GlcNAc(b1-4)Gal(b1-4)Glc
# Method in brief: as §1
# Gal(b1-4)Gal = target: Gal(b1-4)Gal
# Method in brief: as §1
# [15] = target: Gal(b1-4)GlcNAc(a1-6)Gal(b1-4)GlcNAc
# Method in brief: as §1
# [16] = target: Gal(b1-4)GlcNAc(b1-2)Man(a1-3)Man(b1-4)GlcNAc(b1-4)GlcNAc
# Method in brief: as §1
# [17] = target: Gal(b1-4)GlcNAc(b1-2)Man(a1-3)[Gal(b1-4)GlcNAc(b1-2)Man(a1-6)][Gal(b1-4)GlcNAc(b1-4)]Man(b1-4)GlcNAc(b1-4)[Fuc(a1-6)]GlcNAc
# Method in brief: as §1
# [18] = target: Gal(b1-4)GlcNAc(b1-2)[Gal(b1-4)GlcNAc(b1-6)]Man(a1-6)[GlcNAc(b1-4)][Gal(b1-4)GlcNAc(b1-2)Man(a1-3)]Man(b1-4)GlcNAc(b1-4)GlcNAc
# Method in brief: as §1
# [19] = target: Gal(b1-4)GlcNAc(b1-3)Gal(b1-4)GlcNAc(b1-2)[Gal(b1-4)GlcNAc(b1-3)Gal(b1-4)GlcNAc(b1-6)]Man(a1-6)[Gal(b1-4)GlcNAc(b1-3)Gal(b1-4)GlcNAc(b1-2)Man(a1-3)]Man(b1-4)GlcNAc(b1-4)GlcNAc
# Method in brief: as §1
# [20] = target: Gal(b1-4)GlcNAc(b1-3)Gal(b1-4)GlcNAc(b1-2)[Gal(b1-4)GlcNAc(b1-3)Gal(b1-4)GlcNAc(b1-6)]Man(a1-6)[Gal(b1-4)GlcNAc(b1-3)Gal(b1-4)GlcNAc(b1-2)Man(a1-3)]Man(b1-4)GlcNAc(b1-4)[Fuc(a1-6)]GlcNAc
# Method in brief: as §1
# [21] = target: Gal(b1-4)GlcNAc(b1-3)Gal(b1-4)GlcNAc(b1-3)Gal(b1-4)GlcNAc(b1-2)Man(a1-3)[Gal(b1-4)GlcNAc(b1-3)Gal(b1-4)GlcNAc(b1-3)Gal(b1-4)GlcNAc(b1-2)Man(a1-6)]Man(b1-4)GlcNAc(b1-4)[Fuc(a1-6)]GlcNAc
# Method in brief: as §1
# [22] = target: Gal(b1-4)GlcNAc(b1-3)Gal(b1-4)GlcNAc(b1-3)Gal(b1-4)GlcNAc(b1-3)Gal(b1-4)GlcNAc(b1-2)Man(a1-3)[Gal(b1-4)GlcNAc(b1-3)Gal(b1-4)GlcNAc(b1-3)Gal(b1-4)GlcNAc(b1-3)Gal(b1-4)GlcNAc(b1-2)Man(a1-6)]Man(b1-4)GlcNAc(b1-4)GlcNAc
# Method in brief: as §1
# [23] = target: Gal(b1-4)GlcNAc(b1-3)Gal(b1-4)GlcNAc(b1-3)Gal(b1-4)GlcNAc(b1-3)Gal(b1-4)GlcNAc(b1-3)Gal(b1-4)GlcNAc(b1-2)Man(a1-3)[Gal(b1-4)GlcNAc(b1-3)Gal(b1-4)GlcNAc(b1-3)Gal(b1-4)GlcNAc(b1-3)Gal(b1-4)GlcNAc(b1-3)Gal(b1-4)GlcNAc(b1-2)Man(a1-6)]Man(b1-4)GlcNAc(b1-4)GlcNAc
# Method in brief: as §1
# [24] = target: Gal(b1-4)GlcNAc(b1-3)Gal(b1-4)GlcNAc(b1-3)Gal(b1-4)GlcNAc(b1-3)Gal(b1-4)GlcNAc(b1-3)Gal(b1-4)GlcNAc(b1-2)Man(a1-3)[Gal(b1-4)GlcNAc(b1-3)Gal(b1-4)GlcNAc(b1-3)Gal(b1-4)GlcNAc(b1-3)Gal(b1-4)GlcNAc(b1-3)Gal(b1-4)GlcNAc(b1-2)Man(a1-6)]Man(b1-4)GlcNAc(b1-4)[Fuc(a1-6)]GlcNAc
# Method in brief: as §1
# [25] = target: Gal(b1-4)GlcNAc(b1-3)Gal(b1-4)GlcNAc(b1-6)[Gal(b1-3)]GalNAc
# Method in brief: as §1
# [26] = target: Gal(b1-4)GlcNAc(b1-6)[Gal(b1-3)]GalNAc
# Method in brief: as §1
binder,measurement,setting,value
B1,glycan array binding signal (z-score),[1],6.26
same,glycan array binding signal (z-score),[2],-0.372
same,glycan array binding signal (z-score),[3],0.099
same,glycan array binding signal (z-score),[4],-0.651
same,glycan array binding signal (z-score),[5],0.127
same,glycan array binding signal (z-score),[6],3.5
same,glycan array binding signal (z-score),[7],-1.11
same,glycan array binding signal (z-score),[8],0.062
same,glycan array binding signal (z-score),[9],1.84
same,glycan array binding signal (z-score),[10],-0.506
same,glycan array binding signal (z-score),Gal(a1-3)GalNAc,-0.575
same,glycan array binding signal (z-score),Gal(a1-4)Gal(b1-4)GlcNAc,0.692
same,glycan array binding signal (z-score),Gal(b1-3)GlcNAc,-0.432
same,glycan array binding signal (z-score),[11],1.46
same,glycan array binding signal (z-score),[12],0.011
same,glycan array binding signal (z-score),[13],0.75
same,glycan array binding signal (z-score),[14],-0.063
same,glycan array binding signal (z-score),Gal(b1-4)Gal,-0.088
same,glycan array binding signal (z-score),[15],-0.728
same,glycan array binding signal (z-score),[16],-0.334
same,glycan array binding signal (z-score),[17],3.03
same,glycan array binding signal (z-score),[18],0.194
same,glycan array binding signal (z-score),[19],3.16
same,glycan array binding signal (z-score),[20],3.01
same,glycan array binding signal (z-score),[21],3.73
same,glycan array binding signal (z-score),[22],3.61
same,glycan array binding signal (z-score),[23],3.36
same,glycan array binding signal (z-score),[24],3.38
same,glycan array binding signal (z-score),[25],2.1
same,glycan array binding signal (z-score),[26],0.609
